For 16 molecules, growth results are on record in PubChem BioAssay (NCI).

About 83,000 compounds went through this panel and 20% of them were active in at least one assay; those are over-represented in the sample as a whole.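 Step 1: grow cells in 96-well plates. Step 2: add test compound at a single concentration. Step 3: incubate 48 h. Step 4: record percent growth.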 A number with no mark means an inactive call. Activity calls are given as the source filed them. Rule for the calls: active = growth percent below 10; inactive = the rest.

Test systems include T-47D breast; BT-549 breast; MDA-MB-435 melanoma; SW-620 colon; MCF7 breast; HCT-116 colon; HCC-2998 colon; KM12 colon.
Holding throughout (assay): NCI-60 one-dose screen, 48 h (100 = growth as untreated, 0 = no growth, -100 = all killed)
Details in all cases: 10 µM unless noted

On to `CC(=O)Nc1scc[n+]1Cc1ccccc1`, for which the growth in the assay on T-47D breast is 102%; in the assay on BT-549 breast it was 103%; in the assay on MDA-MB-435 melanoma, 110%; in the assay on SW-620 colon it was 105%; with MCF7 breast, 98.4%; in the assay with HCT-116 colon, 102%. For the same molecule, the figures for the growth in the assay on HCC-2998 colon and with KM12 colon were 103% and 105%, respectively.
For the molecule `Cc1nc2ncccc2nc1Nc1ccc(S(=O)(=O)Nc2ccccn2)cc1`, the growth in the assay on T-47D breast is 91.2%; with BT-549 breast, 83.3%; in the assay with MDA-MB-435 melanoma, 109%; in the assay with SW-620 colon, 102%; in the assay on MCF7 breast, 92.7%; in the assay on HCT-116 colon, 92%. Further, the growth was 99.5% with HCC-2998 colon and 97.8% in the assay with KM12 colon.
For the molecule `O=[N+]([O-])c1cccc(-c2nc3sccn3c2-c2ccnc(NCCCNS(=O)(=O)c3ccc(C(F)(F)F)cc3)n2)c1`, the growth in the assay on T-47D breast is -1.61% (active); with BT-549 breast, 30.3%; in the assay with MDA-MB-435 melanoma, 18.4%; in the assay on SW-620 colon it was 66.6%; with MCF7 breast, 14.9%; in the assay on HCT-116 colon it was 30.5%. Further, the figures for the growth in the assay with HCC-2998 colon and in the assay on KM12 colon were 52.9% and 23.9%, respectively.
On to `COc1cccc(-c2nc3sccn3c2-c2ccnc(NCCCNS(=O)(=O)c3ccc(C(F)(F)F)cc3)c2)c1`, for which the growth is 23.7% in the assay on T-47D breast; 54.6% in the assay on BT-549 breast; 36.8% with MDA-MB-435 melanoma; 68.5% in the assay with SW-620 colon; 31.1% in the assay with MCF7 breast; 41.9% in the assay on HCT-116 colon. For the same molecule, the figures for the growth in the assay with HCC-2998 colon and with KM12 colon were 72.2% and 57.2%, respectively.
With `COc1cc(NCCCCCN)c2ncccc2c1`, the growth with T-47D breast was 96.2%; in the assay on BT-549 breast, 113%; in the assay on MDA-MB-435 melanoma, 114%; with SW-620 colon, 99.4%; in the assay on MCF7 breast, 83.2%; in the assay on HCT-116 colon, 89.1%. In addition, the growth is 125% in the assay with HCC-2998 colon and 109% in the assay with KM12 colon.
With `O=C1/C(=C/c2ccc(Cl)cc2)CN(C(=O)CCN2CCC(=NO)CC2)C/C1=C\c1ccc(Cl)cc1`, the growth in the assay on T-47D breast was -37.2% (active); in the assay with BT-549 breast, -88% (active); in the assay with MDA-MB-435 melanoma, -94.7% (active); with SW-620 colon it was -61.1% (active); with MCF7 breast it was -53.3% (active); in the assay with HCT-116 colon it was -48% (active). In addition, the growth in the assay with HCC-2998 colon was -76.1% (active); with KM12 colon, -86.1% (active).
Regarding `CC(C)(C)n1cc(-c2ccnc(NCCCNS(=O)(=O)c3ccccc3)c2)c(-c2cccc(O)c2)n1`, the growth is 23.8% in the assay on T-47D breast; 47.4% in the assay with BT-549 breast; 54.8% in the assay on MDA-MB-435 melanoma; 14.5% in the assay with SW-620 colon; 25.1% in the assay with MCF7 breast; 36.8% in the assay on HCT-116 colon. Further, the growth in the assay with HCC-2998 colon is 18.5%; in the assay on KM12 colon it was 26.9%.
Turning to `COc1ccc(C(=O)N2NC(=O)/C(=C/c3ccc(F)cc3)N=C2c2ccccc2)cc1`, the growth in the assay on T-47D breast is 95.6%; in the assay with BT-549 breast it was 83%; with MDA-MB-435 melanoma, 87.6%; in the assay on SW-620 colon, 69.3%; with MCF7 breast, 96.6%; with HCT-116 colon, 81.2%. Further, the growth is 97.4% in the assay with HCC-2998 colon and 85.5% with KM12 colon.
As for `COc1cc2c(cc1OCCCN1CCN(CCCn3c4ccccc4c4ccccc43)CC1)N=C[C@@H]1CCCN1C2=O`, the growth in the assay on T-47D breast was -31.1% (active); with BT-549 breast it was -84.1% (active); in the assay with MDA-MB-435 melanoma it was -80.5% (active); in the assay with SW-620 colon, -83.2% (active); in the assay with MCF7 breast it was -72% (active); in the assay with HCT-116 colon, -27.8% (active). In addition, the growth with HCC-2998 colon is -86.3% (active); with KM12 colon, -64.7% (active).
As to `COc1ccc(-c2ccc(-c3ccc(C(=N)N)cn3)s2)cc1OC`, the growth with T-47D breast was 84.6%; in the assay on BT-549 breast it was 94.4%; in the assay with MDA-MB-435 melanoma, 103%; with SW-620 colon, 90.3%; with MCF7 breast, 84.9%; with HCT-116 colon, 80.2%. Further, the growth in the assay on HCC-2998 colon is 109%; in the assay on KM12 colon, 95.9%.
As to `OCCCCCCNc1ncnc2cc(Cl)ccc12`, the growth in the assay with T-47D breast was 72%; in the assay with BT-549 breast, 87.1%; with MDA-MB-435 melanoma, 109%; in the assay on SW-620 colon, 103%; in the assay with MCF7 breast, 97.8%; in the assay on HCT-116 colon it was 81.9%. Besides, the growth in the assay on HCC-2998 colon is 106%; with KM12 colon it was 99.7%.
For the molecule `CC(C)C(C(=O)NCCN1CCOCC1)N1C(=O)/C(=C/c2ccc(Br)cc2)SC1=S` (stereo not drawn), the growth with T-47D breast is 94.1%; in the assay on BT-549 breast, 99%; in the assay with MDA-MB-435 melanoma, 101%; in the assay on SW-620 colon, 102%; in the assay on MCF7 breast it was 95.3%; in the assay with HCT-116 colon it was 94.8%. Besides, the growth was 107% with HCC-2998 colon and 99.7% in the assay with KM12 colon.
As for `CN1CCN(Cc2ccc(NC(=O)c3nc4ccc5[nH]ncc5c4c4c3CCC4)cc2C(F)(F)F)CC1`, the growth in the assay with T-47D breast was -26.4% (active); in the assay with BT-549 breast it was 91.6%; in the assay on MDA-MB-435 melanoma, -91.4% (active); in the assay on SW-620 colon, -56.2% (active); with MCF7 breast, -29.7% (active); in the assay with HCT-116 colon, -94.2% (active). In addition, the values for the growth with HCC-2998 colon and with KM12 colon were -10.5% (active) and -79.8% (active), respectively.
Take `Cc1ccc(NS(=O)(=O)c2cc(C)ccc2C)cc1`: the growth in the assay on T-47D breast is 47.9%; in the assay with BT-549 breast, 39.1%; in the assay with MDA-MB-435 melanoma it was -24% (active); in the assay on SW-620 colon it was 19.9%; in the assay with MCF7 breast, 24.3%; in the assay on HCT-116 colon, 17.6%. Besides, the growth is 50.9% in the assay with HCC-2998 colon and 16.2% in the assay with KM12 colon.
On to `O=C(O)/C=C/C(=O)c1ccc(Cl)cc1`, for which the growth in the assay with T-47D breast is 95.5%; with BT-549 breast, 98.1%; in the assay with MDA-MB-435 melanoma, 121%; in the assay with SW-620 colon it was 108%; with MCF7 breast it was 102%; with HCT-116 colon it was 108%. For the same molecule, the growth is 109% in the assay on HCC-2998 colon and 106% in the assay on KM12 colon.
Regarding `O=C(Oc1ccccc1[N+](=O)[O-])C1CCCN1C(=O)OCc1ccccc1` (stereo not drawn), the growth was 110% with T-47D breast; 89.6% in the assay with BT-549 breast; 104% with MDA-MB-435 melanoma; 105% in the assay on SW-620 colon; 95.6% in the assay with MCF7 breast; 87% in the assay on HCT-116 colon. Further, the figures for the growth in the assay on HCC-2998 colon and in the assay on KM12 colon were 101% and 107%, respectively.
